Source: PubChem BioAssay
Nrf2 inh: Nrf2 qHTS screen for inhibitors; A549 ARE-Fluc reporter, luciferase luminescence, 18-24 h; Potency, µM (highest dose often 46 µM), actives largely listed as inhibitors; 360,000 tested, 2.1% active; AID 504444, 2011; note: nearly all actives have a fitted effect of over 60% in size
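A549 ARE_Fluc cells, 5000/well, 5% FBS OPTI-MEM; compounds in dose-response, 18-24 h at 37 °C/5% CO2; CellTiter-Fluor viability read (Ex 405/Em 525), then BugLite luciferase luminescence = Nrf2 activity.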
A549 tox: Nrf2 qHTS screen for inhibitors: counterscreen for cytotoxicity. Potency, µM (top dose mostly 46 µM), usual class: inhibitors. 390,000 tested, 0.16% active. A549 ARE-Fluc cells, CellTiter-Fluor viability, 18-24 h
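A549 ARE_Fluc cells in 5% FBS OPTI-MEM were exposed to compounds in concentration-response for 18-24 h at 37 deg C. Viability was read by CellTiter-Fluor fluorescence (Ex 405/Em 525) after 30 min, before the luciferase read.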
S2 tox: Viability Counterscreen for Primary qHTS for Inhibitors of ATXN expression | S2 cells (HEK-293 line with an ATXN2-luciferase reporter) viability, CellTiter-Fluor protease fluorescence, 24 h | Potency, µM (titrated, usually from 56.7 µM), actives largely listed as cytotoxic | 400,000 tested, 0.49% active | AID 651635, 2014; note: nearly all actives have a fitted effect of over 40% in size
Nrf2 ARE act: qHTS of Nrf2 Activators. Potency, µM (top dose mostly 46.1 µM), most hits filed as activators. 410,000 tested, 0.31% active. AREc32 ARE-luciferase reporter (MCF7-derived line), luminescence, 24 h; note: nearly all actives have a fitted effect of over 65% in size
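Luciferase luminescence (Steady-Glo, 30 min at room temperature) served as the read-out of ARE activation in AREc32 cells treated with compounds for 24 hr at 37 deg C.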
ATXN2 expr inh: Primary qHTS for Inhibitors of ATXN expression; 360,000 tested, 0.72% active; AID 1745845, 2022; HEK-293 ATXN2-luciferase reporter, luminescence, 24 h; Potency, µM (top dose mostly 57 µM), actives largely listed as inhibitors; note: nearly all actives have a fitted effect of over 55% in size
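ATXN2-luciferase reporter cells (luciferase flanked by upstream and downstream ATXN2 gene portions) were treated 24 h at 37 °C with compounds at up to 57 uM. SteadyGlo luminescence gave expression; GF-AFC fluorescence gave viability.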
Large screens that a line does not name were inactive; ! = repeats disagree. Sampled rows, rich in hits. Any-hit rate of the full collection: about 2.9%. Calls come from the whole dose curve; as a rule, active = well fitted curve in the direction sought with a large enough effect; inconclusive = small, poorly fitted or top-dose-only effect, or another doubt; inactive = no such curve, though single readings can be large; an effect the other way counts as inactive or inconclusive.

Cn1c(C(=O)N2CCN(c3cccc(C(F)(F)F)c3)CC2)cc2sccc21	Nrf2 inh 25.9µM
COc1cc(C(=O)NC(=S)Nc2ccccc2N2CCCC2)cc(OC)c1OC	Nrf2 inh 18.4µM
COc1ccc(OC)c(CCNC(=O)c2cnn(-c3ccc(C)cc3C)c2C2CCN(C(=O)OC(C)(C)C)CC2)c1	Nrf2 inh 18.4µM, S2 tox inconclusive, ATXN2 expr inh inconclusive
COc1ccc(N2C(=O)[C@@H]3C[C@H]2CN3Cc2cccn2-c2nccs2)cc1Cl	none (no result: Nrf2 inh, A549 tox, Nrf2 ARE act, ATXN2 expr inh)
O=C(/C=C/c1ccccc1)Nc1nc(-c2ccncc2)cs1	Nrf2 inh 13µM, A549 tox inconclusive, S2 tox inconclusive
Cc1ccccc1/C=C(\C#N)c1nc(-c2ccc(Cl)cc2)cs1	Nrf2 inh inconclusive
Cc1ccc(C(=O)Nc2ccc(C)c(S(=O)(=O)Nc3ccccc3Cl)c2)s1	Nrf2 inh inconclusive
Cc1ccc2c(CN3CCN(Cc4ccc5c(c4)OCO5)CC3)cc(=O)oc2c1C	none
CCn1c(-c2ccccc2F)nc2cc(NC(C)=O)cc(C(=O)N3CCNC(=O)C3CC(=O)OC)c21 (stereo unspecified)	none (no result: Nrf2 inh, A549 tox, Nrf2 ARE act, ATXN2 expr inh)
O=S(=O)(c1ccc2c(c1)nc(COc1ccc(Cl)cc1)n2CC1CCCO1)N1CCOCC1 (stereo unspecified)	Nrf2 inh 10µM
COc1ccc(-c2noc(N3CCN(c4cccc(Cl)c4)CC3)n2)cc1OC	Nrf2 inh 23.1µM, S2 tox inconclusive
O=C(O)c1cccc(S(=O)(=O)N2CCN(S(=O)(=O)c3ccc4c(c3)OCCO4)CC2)c1	none (no result: S2 tox, Nrf2 ARE act, ATXN2 expr inh)
CN1CCC(NCCC(c2ccc(F)cc2)c2ccc(Cl)cc2)CC1 (stereo unspecified)	ATXN2 expr inh 25µM (no result: S2 tox)
Cc1ccc2c(CN3CCN(S(=O)(=O)c4ccc5c(c4)OCCO5)CC3)cc(=O)oc2c1C	Nrf2 inh 16µM, ATXN2 expr inh inconclusive
CCc1ccccc1NC(=O)CSc1nc2n[nH]c(C)c2c(=N)n1-c1cccc(OC)c1	Nrf2 inh 18.4µM, A549 tox inconclusive
Cc1sc2ncnc(N3CCC(C(=O)N(C)CC(=O)Nc4ccc(Cl)c(C(F)(F)F)c4)CC3)c2c1C	Nrf2 inh 10.3µM, A549 tox inconclusive, S2 tox inconclusive, ATXN2 expr inh inconclusive
Cc1cccc(NC(=O)c2cc3c([nH]c2=O)CC(c2ccccc2)CC3=O)c1 (stereo unspecified)	none (no result: Nrf2 inh)
COc1cccc(OCC(=O)NN=C2c3ccccc3-c3ccccc32)c1	Nrf2 inh 18µM, S2 tox inconclusive, ATXN2 expr inh inconclusive
COc1ccc(-c2nc3cc(NC(=O)Cc4ccc(Cl)cc4)ccc3o2)cc1OC	Nrf2 inh 23.1µM, A549 tox inconclusive (no result: S2 tox, ATXN2 expr inh)
CC[n+]1ccc(/C=C/c2ccc(N(C)C)cc2)c2ccccc21	Nrf2 inh 3.7µM, A549 tox 9.2µM, S2 tox 8.9µM, ATXN2 expr inh inconclusive
Cc1cccn2c(=O)c3cc(C#N)c(=O)n(-c4nnc(SCc5ccc(Cl)cc5)s4)c3nc12	Nrf2 ARE act inconclusive (no result: S2 tox, ATXN2 expr inh)
COc1ccc2nc(NC(=O)C3CCCN(S(=O)(=O)c4c(C)noc4C)C3)sc2c1 (stereo unspecified)	none
Cn1c(=O)n(C)c2cc([N+](=O)[O-])c(N3CCN(S(=O)(=O)c4ccc5ccccc5c4)CC3)cc21	Nrf2 inh 5.8µM
CCOC(=O)c1c(Nc2ccc(C)cc2)nnc(-c2ccccc2)c1-c1ccccc1	Nrf2 inh 18.4µM
Cc1ccc(S(=O)(=O)N2CCN(c3ccc(C(F)(F)F)cc3[N+](=O)[O-])CC2)cc1	Nrf2 inh 16.4µM
CCOC(=O)CN(C)C(=O)c1cnn(-c2ncc3c(n2)-c2ccccc2CCC3)c1C	none (no result: Nrf2 inh, A549 tox, Nrf2 ARE act, ATXN2 expr inh)
Cc1ccccc1-n1sc2cc(F)ccc2c1=O	S2 tox inconclusive, ATXN2 expr inh inconclusive
CCO[C@H]1OC(C(=O)N2CCN(Cc3ccccc3)CC2)=C[C@@H](c2ccc(C(F)(F)F)cc2)[C@@H]1CCCO	Nrf2 inh 29µM, A549 tox inconclusive, S2 tox inconclusive, ATXN2 expr inh inconclusive
C[C@H](NC(=O)C(C#N)=Cc1cccc(Br)n1)c1ccccc1	ATXN2 expr inh 21.7µM (no result: Nrf2 inh, A549 tox, S2 tox, Nrf2 ARE act)
COc1ccc(Cn2c(SCc3cc(C)ccc3C)nc3cc(OC)c(OC)cc3c2=N)cc1	Nrf2 inh 23µM, A549 tox 18µM (no result: S2 tox, ATXN2 expr inh)
CC(=O)/C=C/C=C1/C2CCC(C2)C1(C)C (stereo unspecified)	none (no result: Nrf2 inh, A549 tox, Nrf2 ARE act)
C=CCc1ccccc1OCCSc1nc(-c2cccs2)nc2cc(=O)[nH]n12	none
Oc1ccc(/C=N/Nc2nc(-c3cccnc3)nc3ccccc23)c(O)c1	Nrf2 inh 21µM
C=CC[C@H](CC(=O)N(CCO)Cc1ccccc1)C(=O)N[C@@H](COC(=O)[C@@H](CC=C)CC(=O)OC(C)(C)C)Cc1c[nH]c2ccccc12	Nrf2 inh 21µM, A549 tox inconclusive, ATXN2 expr inh inconclusive (no result: S2 tox)
COC(=O)c1ccc(NC(=O)CSc2nc3cccnc3n2C)cc1	Nrf2 inh inconclusive
O=C(O)CCCCC(CCSCc1ccccc1)SCc1ccccc1 (stereo unspecified)	none (no result: Nrf2 inh, A549 tox, S2 tox, Nrf2 ARE act)
C#CCSc1nc(-c2ccccc2)cc(-c2ccccc2)c1C#N	none
N#Cc1c(C(F)(F)F)cc(-c2cccs2)nc1SCc1cccnc1	Nrf2 inh 13µM, A549 tox inconclusive, S2 tox inconclusive, ATXN2 expr inh inconclusive
O=C(N/N=C/c1ccc([N+](=O)[O-])o1)c1cc(-c2cccc(Br)c2)nc2ccccc12	Nrf2 inh 13µM, A549 tox inconclusive, S2 tox inconclusive, Nrf2 ARE act inconclusive, ATXN2 expr inh inconclusive
Cn1c(=S)[nH]c2cc(C(=O)N3CCN(C(=O)c4ccccc4)CC3)ccc2c1=O	none (no result: S2 tox, Nrf2 ARE act, ATXN2 expr inh)
CCOC(=O)Cc1nnc(NC(=O)Nc2ccccc2)s1	none
Cc1ccc(S(=O)(=O)N2[C@@H](c3ccc(C(C)(C)C)cc3)C(C(=O)O)=CC[C@H]2c2ccc(Cl)cc2)cc1	Nrf2 inh 18.4µM, S2 tox inconclusive, ATXN2 expr inh inconclusive
COc1cccc(N2CCN(C(=O)C3CCCN(S(=O)(=O)c4cccc5nsnc45)C3)CC2)c1 (stereo unspecified)	Nrf2 inh 16.4µM
CN1CCN(C2=C(NS(=O)(=O)c3ccccc3)C(=O)c3ccccc3C2=O)CC1	Nrf2 inh inconclusive
OC1(c2ccc(Cl)c(C(F)(F)F)c2)CCN(CCCC(c2ccc(F)cc2)c2ccc(F)cc2)CC1	S2 tox 18µM, ATXN2 expr inh 16µM (no result: Nrf2 inh, A549 tox, Nrf2 ARE act)
CC(=O)c1c(C)[nH]c(C(=O)OCC(=O)N2CCN(S(=O)(=O)c3ccc(C)cc3C)CC2)c1C	Nrf2 inh inconclusive
O=C1NC(c2ccccc2)=N/C1=C/c1ccco1	Nrf2 inh inconclusive, Nrf2 ARE act 4µM (no result: ATXN2 expr inh)
C#CCOCCOCCOCCNc1nc(N2CCN(C(=O)CCCCCCCCCCNC(=O)[C@@H](CCC(=O)O)n3cc(CCCCCN)nn3)CC2)nc(N2CCN(C(=O)CCCCCCCCCCNC(=O)[C@H]([C@@H](C)CC)n3cc(CCCCCN)nn3)CC2)n1	Nrf2 inh inconclusive, A549 tox inconclusive, S2 tox inconclusive
O=C(CSc1ccc(Cl)cc1)N/N=C/c1ccc([N+](=O)[O-])o1	Nrf2 inh 23.1µM, A549 tox inconclusive, S2 tox inconclusive, ATXN2 expr inh inconclusive
CCn1cc(C(=O)OCC(=O)Nc2cccc(C(C)=O)c2)c(=O)c2ccc(C)nc21	none
